Experimental data taken from PubChem BioAssay (NCI).
The panel holds about 79,000 compounds, 15% with a hit somewhere; the sample as a whole holds those more often. Activity calls are given as the source filed them. Rule as the data show it: active = growth inhibition above about 70%; inactive = the rest.

Tests used:
[1] = NCI Yeast Anticancer Drug Screen. Data for the rad52 strain (AID 147);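 also: 0% = growth of vehicle-treated control cultures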; details: S. cerevisiae rad52 mutant growth inhibition, stronger effect = higher value
Summary of the method: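 Screen used a yeast mutant impaired in DNA repair. After compound exposure, growth was measured. Values reflect inhibition compared with vehicle-treated cells.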

[2] = NCI Yeast Anticancer Drug Screen. Data for the wt1 strain (AID 149);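 also: 0% = growth of vehicle-treated wt1 cultures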; details: S. cerevisiae wt1 strain (SPY 50644) growth inhibition, stronger effect = higher value
Summary of the method: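 Vehicle-normalised growth inhibition; strain wt1; compound exposure.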

[3] = NCI Yeast Anticancer Drug Screen. Data for the rad50EPP+ strain (AID 151);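 also: 0% = growth of vehicle-treated control cultures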; details: S. cerevisiae rad50 mutant strain, stronger effect = higher value
Summary of the method: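 Exposing the rad50EPP+ strain to each compound, growth was compared with vehicle-only cultures to give inhibition.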

[4] = NCI Yeast Anticancer Drug Screen. Data for the mgt1 strain (AID 153); details: S. cerevisiae mgt1 mutant growth inhibition, stronger effect = higher value
Summary of the method: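 Genetically defined yeast (mgt1) treated with compound; inhibition of growth expressed against vehicle-treated controls.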

[5] = NCI Yeast Anticancer Drug Screen. Data for the rad50 strain (AID 155);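 also: 0% = growth of vehicle-only cultures of the same strain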; details: S. cerevisiae rad50 strain growth inhibition, stronger effect = higher value
Summary of the method: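 A DNA repair-deficient yeast mutant serves as the test organism; compound-induced growth inhibition is calculated against vehicle-treated cells.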

[6] = NCI Yeast Anticancer Drug Screen. Data for the mec2-1 strain (AID 157); details: S. cerevisiae mec2-1 strain, stronger effect = higher value
Summary of the method: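 Readout is yeast growth inhibition, normalised to vehicle-treated controls, in the mec2-1 strain exposed to compound.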

[7] = NCI Yeast Anticancer Drug Screen. Data for the rad14 strain (AID 159);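 also: 0% = growth of vehicle-treated control cultures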; details: S. cerevisiae rad14 strain growth inhibition, stronger effect = higher value
Summary of the method: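 Vehicle-treated cultures served as the baseline for growth inhibition of a DNA repair-mutant yeast strain exposed to each compound.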

[8] = NCI Yeast Anticancer Drug Screen. Data for the sgs1 mgt1 strain (AID 161);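 also: 0% = growth of cultures given vehicle only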; details: S. cerevisiae sgs1 mgt1 strain, stronger effect = higher value
Summary of the method: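 Percent growth inhibition was derived by comparing compound-exposed mutant yeast with vehicle-exposed cultures. The strain carries alterations in DNA damage repair.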

[9] = NCI Yeast Anticancer Drug Screen. Data for the CLN2oe strain (AID 163);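 also: 0% = growth of vehicle-only control cultures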; details: S. cerevisiae CLN2oe strain, stronger effect = higher value
Summary of the method: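 Values reflect how much compound exposure reduced yeast growth, referenced to vehicle-exposed cells. Assay organism is a strain with a defined genetic change affecting cell-cycle control.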

[10] = NCI Yeast Anticancer Drug Screen. Data for the cln2 rad14 strain (AID 165);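 also: 0% = growth equal to vehicle treated cultures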; details: S. cerevisiae cln2 rad14 strain, stronger effect = higher value
Summary of the method: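 Relative to vehicle controls, growth inhibition of compound-treated cln2 rad14 yeast was recorded.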

[11] = NCI Yeast Anticancer Drug Screen. Data for the bub3 strain (AID 167); details: S. cerevisiae bub3 mutant strain, stronger effect = higher value
Summary of the method: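 Inhibition values come from growth of compound-treated mutant yeast normalised to vehicle-treated controls.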

[12] = NCI Yeast Anticancer Drug Screen. Data for the wt2 strain (AID 169);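 also: 0% = growth of vehicle-treated yeast cultures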; details: S. cerevisiae wt2 strain growth inhibition, stronger effect = higher value
Summary of the method: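 Values express reduction in yeast growth under compound treatment, referenced to vehicle-treated cells.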

[13] = NCI Yeast Anticancer Drug Screen. Data for the mlh1 strain (AID 171);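 also: 0% = growth of vehicle-treated control cultures of the same strain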; details: S. cerevisiae mlh1 strain growth inhibition, stronger effect = higher value
Summary of the method: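 Steps: expose the defined-mutant yeast strain to compound; expose a parallel culture to vehicle; measure growth; express compound effect as inhibition relative to the vehicle culture.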

[14] = NCI Yeast Anticancer Drug Screen. Data for the sgs1 strain (AID 173);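 also: 0% = growth of vehicle-only control cultures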; details: S. cerevisiae sgs1 mutant, stronger effect = higher value
Summary of the method: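 Treat defined-mutant yeast with compound; measure growth; calculate inhibition relative to vehicle-treated cells.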

[15] = NCI Yeast Anticancer Drug Screen. Data for the mlh1 rad18 strain (AID 175); details: S. cerevisiae mlh1 rad18 strain growth inhibition, stronger effect = higher value
Summary of the method: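 Test agents were incubated with a yeast strain of defined genotype (DNA damage repair defect). Inhibition of growth was derived by comparison with vehicle-exposed cultures.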

[16] = NCI Yeast Anticancer Drug Screen. Data for the rad18 strain (AID 177); details: S. cerevisiae rad18 mutant growth inhibition, stronger effect = higher value
Summary of the method: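 A genetically defined yeast mutant impaired in DNA damage repair was treated with test compounds, then its growth was measured against cultures receiving vehicle alone.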

[17] = at 5.0 µM (retest, dose inferred, filed as 0.5)
[18] = at 50.0 µM (retest, dose inferred, filed as 5.0)

Measured: growth inhibition

O=C1C2CC(Cl)C(SSC3CC4C(=O)N(SC(Cl)(Cl)C(Cl)Cl)C(=O)C4CC3Cl)CC2C(=O)N1SC(Cl)(Cl)C(Cl)Cl (stereo not drawn)
active: [1]; at 1.2 µM 71% | [1]; at 3.7 µM 91% | [1]; at 11.0 µM 96% | [1]; at 33.0 µM 95% | [1]; at 100.0 µM 89% | [2]; at 3.7 µM 83% | [2]; at 11.0 µM 97% | [2]; at 33.0 µM 96% | [2]; at 100.0 µM 93% | [3]; at 1.2 µM 75% | [3]; at 3.7 µM 97% | [3]; at 11.0 µM 98% | [3]; at 33.0 µM 97% | [3]; at 100.0 µM 93% | [4]; at 3.7 µM 98% | [4]; at 11.0 µM 99% | [4]; at 33.0 µM 97% | [4]; at 100.0 µM 92% | [5]; at 3.7 µM 92% | [5]; [17] 98% | [5]; at 11.0 µM 97% | [5]; at 33.0 µM 96% | [5]; [18] 95% | [5]; at 50.0 µM 90.3% | [5]; at 100.0 µM 90% | [6]; at 3.7 µM 91% | [6]; [17] 100% | [6]; at 11.0 µM 99% | [6]; at 33.0 µM 98% | [6]; [18] 98% | [6]; at 50.0 µM 90.4% | [6]; at 100.0 µM 94% | [7]; at 1.2 µM 83% | [7]; at 3.7 µM 96% | [7]; at 11.0 µM 97% | [7]; at 33.0 µM 96% | [7]; at 100.0 µM 90% | [8]; [18] 95% | [8]; at 50.0 µM 89.5% | [9]; at 3.7 µM 96% | [9]; at 11.0 µM 98% | [9]; at 33.0 µM 97% | [9]; at 100.0 µM 90% | [10]; at 50.0 µM 84.9% | [11]; at 1.2 µM 80% | [11]; at 3.7 µM 99% | [11]; at 11.0 µM 99% | [11]; at 33.0 µM 96% | [11]; [18] 98% | [11]; at 50.0 µM 92.8% | [11]; at 100.0 µM 90% | [12]; at 3.7 µM 95% | [12]; at 11.0 µM 98% | [12]; at 33.0 µM 97% | [12]; at 100.0 µM 90% | [13]; at 3.7 µM 97% | [13]; at 11.0 µM 98% | [13]; at 33.0 µM 97% | [13]; at 100.0 µM 93% | [14]; at 1.2 µM 80% | [14]; at 3.7 µM 98% | [14]; at 11.0 µM 97% | [14]; at 33.0 µM 96% | [14]; at 100.0 µM 87% | [15]; [17] 99% | [15]; [18] 96% | [15]; at 50.0 µM 90.8% | [16]; at 1.2 µM 96% | [16]; at 3.7 µM 97% | [16]; at 11.0 µM 97% | [16]; at 33.0 µM 97% | [16]; at 100.0 µM 89%
inactive: [2]; at 1.2 µM 14% | [4]; at 1.2 µM 68% | [5]; at 1.2 µM 49% | [6]; at 1.2 µM 37% | [8]; [17] -9% | [9]; at 1.2 µM 40% | [10]; [17] -20% | [10]; [18] -57% | [11]; [17] -6% | [12]; at 1.2 µM 17% | [13]; at 1.2 µM 64%
